In all, about 5,500 compounds went through this assay and about 2,000 (36%) were called active. Roughly 18% stayed inconclusive and do not appear here. No stated cut-off is given here; in the data, active means normalized growth mostly below about 0.91 (no sharp cut-off); inconclusive means no clear call, values can overlap the other calls; inactive means mostly above about 0.92. This is one part of the list.
Assay: chemical genetic growth profiling, strain panel (AID 1159580);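 further: tested at 20 µM; growth read once vehicle control cultures reached saturation at 30 °C; 1 = growth at the plate median or of vehicle wells; lower values mean less growth of the strain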
Details: growth OD
[1] = S. cerevisiae deletion strains, locus YDR150W, strain NUM1, hits give low values
[2] = S. cerevisiae deletion strains, locus YPL055C, strain LGE1, hits give low values
[3] = S. cerevisiae deletion strains, locus YPL241C, strain CIN2, hits give low values

Measured: normalized growth

CSC(N)=NCCC[C@H](N)C(=O)O
inactive: S. cerevisiae deletion strains, locus YAL040C, strain CLN3, hits give low values 1.1 | S. cerevisiae deletion strains, locus YCL061C, strain MRC1 (second series), hits give low values 1.01 | [1] 1.02 | S. cerevisiae deletion strains, locus YDR363W, strain ESC2, hits give low values 0.997 | S. cerevisiae deletion strains, locus YER002W, strain NOP16, hits give low values 1.02 | S. cerevisiae deletion strains, locus YMR307W, strain GAS1, hits give low values 1 | S. cerevisiae deletion strains, locus YNL175C, strain NOP13, hits give low values 1.01 | S. cerevisiae deletion strains, locus YNL197C, strain WHI3, hits give low values 1 | S. cerevisiae deletion strains, locus YNL224C, strain SQS1, hits give low values 1 | S. cerevisiae deletion strains, locus YOR083W, strain WHI5 (second series), hits give low values 1 | [2] 1 | [3] 1.01

COc1ccc(OC)c(S(=O)(=O)N2CCc3cc(OC)c(OC)cc3C2C)c1 (stereo unspecified)
inactive: S. cerevisiae deletion strains, locus YAL013W, strain DEP1, hits give low values 1 | S. cerevisiae deletion strains, locus YBR229C, strain ROT2, hits give low values 0.998 | S. cerevisiae deletion strains, locus YCL061C, strain MRC1, hits give low values 0.994 | S. cerevisiae deletion strains, locus YDL101C, strain DUN1, hits give low values 0.972 | S. cerevisiae deletion strains, locus YDL134C, strain PPH21, hits give low values 0.992 | [1] 0.909 | S. cerevisiae deletion strains, locus YEL061C, strain CIN8, hits give low values 0.998 | S. cerevisiae deletion strains, locus YGR078C, strain PAC10, hits give low values 0.99 | S. cerevisiae deletion strains, locus YHR030C, strain SLT2, hits give low values 0.996 | S. cerevisiae deletion strains, locus YHR087W, strain rtc3, hits give low values 1.03 | S. cerevisiae deletion strains, locus YJL187C, strain SWE1, hits give low values 1.01 | S. cerevisiae deletion strains, locus YJR043C, strain POL32, hits give low values 0.973 | S. cerevisiae deletion strains, locus YJR075W, strain HOC1, hits give low values 0.999 | S. cerevisiae deletion strains, locus YKL190W, strain CNB1, hits give low values 0.984 | S. cerevisiae deletion strains, locus YLR039C, strain RIC1, hits give low values 0.948 | S. cerevisiae deletion strains, locus YLR058C, strain SHM2 (second series), hits give low values 1.02 | S. cerevisiae deletion strains, locus YLR085C, strain ARP6, hits give low values 1.02 | S. cerevisiae deletion strains, locus YLR262C, strain YPT6, hits give low values 1.02 | S. cerevisiae deletion strains, locus YML094W, strain GIM5, hits give low values 1.03 | S. cerevisiae deletion strains, locus YMR219W, strain ESC1, hits give low values 1 | S. cerevisiae deletion strains, locus YMR263W, strain SAP30, hits give low values 1.01 | S. cerevisiae deletion strains, locus YNL153C, strain GIM3, hits give low values 0.994 | S. cerevisiae deletion strains, locus YNL298W, strain CLA4 (second series), hits give low values 0.993 | S. cerevisiae deletion strains, locus YNL322C, strain KRE1, hits give low values 1 | S. cerevisiae deletion strains, locus YNR030W, strain Alg12, hits give low values 1 | [2] 1.02 | [3] 0.996 | S. cerevisiae deletion strains, locus YPR135W, strain CTF4, hits give low values 0.947 | S. cerevisiae strains, strain wild type, hits give low values 0.972

Source: PubChem BioAssay AID1159580 (chemical genetic matrix, 2015)
